{"source": "PubChem BioAssay (NCATS)", "note": "The source made the active and inactive calls. How the calls were made is not given here. Potency means the concentration at half of the fitted maximal effect."}
{"test_system": "HIV-1 nucleocapsid protein NCp7 (binding to TG oligonucleotide)", "assay": "HIV Nucleocapsid (AID 346);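 further: potency is for inhibitors that block NC binding and lower polarization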", "details": "HIV-1 NC / fluorescein-TGTGTGTG probe, fluorescence polarization", "outline": "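NCp7 100 nM + fluorescein TG4xF 10 nM; Hepes pH 7.5/250mM NaCl/1uM ZnCl2/0.004% PEG 20000; 1 hr RT; FP, 45 s exposure; oligo-only wells as negative control.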"}
{"compound": "COc1cccc(Nc2ncc3nc(-c4cccs4)c(=O)n(C[C@H]4CCCO4)c3n2)c1", "Potency": "> 4 µM (inactive)"}
{"compound": "CS(=O)(=O)N1CCC2(CCN(C(=O)Nc3cccc(F)c3)CC2)CC1", "Potency": "> 20 µM (inactive)"}
{"compound": "COc1ccc(C(=O)N2CCC3(CCN(C(=O)Nc4ccccc4)CC3)CC2)cc1", "Potency": "> 20 µM (inactive)"}
{"compound": "Cc1cnc(CNc2ncncc2-c2ccccc2C#N)cn1", "Potency": "> 20 µM (inactive)"}
{"compound": "O=S(=O)(c1ccccc1)N1CCC[C@@]2(CCN(C(c3ccccc3)c3ccccc3)C2)C1", "Potency": "> 20 µM (inactive)"}
{"compound": "COc1ccc(-c2nc3cncnc3n(-c3ccccc3)c2=O)cc1", "Potency": "> 20 µM (inactive)"}
{"compound": "O=C(Oc1ccccc1)N1CCC2(CC1)CCN(c1ccccc1)CC2", "Potency": "> 20 µM (inactive)"}
{"compound": "c1cncc(-c2ccc3ncnc(NC4CCNCC4)c3c2)c1", "Potency": "> 20 µM (inactive)"}
{"compound": "O=C(Nc1cccc(F)c1)N1CCCC2(CCN(C(=O)c3csnn3)CC2)C1", "Potency": "> 20 µM (inactive)"}
{"compound": "Cn1cccc1C(=O)N1CCC2(CC1)CN(c1ccncc1)C2", "Potency": "> 20 µM (inactive)"}
{"compound": "COCCn1c(=O)c(-c2cccc(C#N)c2)nc2cnc(Oc3ccc(OC)cc3)nc21", "Potency": "> 20 µM (inactive)"}
{"compound": "Cn1cccc1C(=O)N1CCC2(CC1)CCN(c1cccc(-c3ccccc3)c1)CC2", "Potency": "> 20 µM (inactive)"}
{"compound": "Cn1cc(-c2nc3cnc(Oc4cccc(Cl)c4)nc3n(CCC#N)c2=O)c2ccccc21", "Potency": "> 20 µM (inactive)"}
{"compound": "COc1ccccc1CNc1cc(-c2cccc(C#N)c2)ncn1", "Potency": "> 20 µM (inactive)"}
{"compound": "Cc1cnc(CNc2ncnc3ccc(-c4ccc(N(C)C)cc4)cc23)cn1", "Potency": "> 20 µM (inactive)"}
{"compound": "O=C(Nc1cccc(F)c1)N1CCC2(CC1)CCN(C(=O)c1cc(C(F)(F)F)cc(C(F)(F)F)c1)CC2", "Potency": "> 20 µM (inactive)"}
{"compound": "O=c1c(-c2ccccc2)nc2cnc(Oc3ccccc3)nc2n1C1CC1", "Potency": "> 20 µM (inactive)"}
{"compound": "Cc1noc(C)c1-c1cncnc1NCc1cccnc1", "Potency": "> 20 µM (inactive)"}
{"compound": "CN(C)c1ccc(-c2nc(N(C)Cc3ccco3)c3ccccc3n2)cc1", "Potency": "> 20 µM (inactive)"}
{"compound": "COCC(=O)N1CCC2(CCN(Cc3ccncc3)CC2)CC1", "Potency": "> 20 µM (inactive)"}
{"compound": "COc1cccc(Nc2ncc3nc(C)c(=O)n(-c4ccccc4)c3n2)c1", "Potency": "> 20 µM (inactive)"}
{"compound": "N#Cc1cccc(-c2nc(NCc3cccnc3)c3ccccc3n2)c1", "Potency": "> 20 µM (inactive)"}
{"compound": "Cc1cnc(CNc2ncnc3ccc(-c4cccc(NS(C)(=O)=O)c4)cc23)cn1", "Potency": "> 20 µM (inactive)"}
{"compound": "COc1ccc2[nH]cc(CCNc3ccnc(-c4ccoc4)n3)c2c1", "Potency": "> 20 µM (inactive)"}
{"compound": "Cc1noc(C)c1-c1cc(N2CCNCC2)ncn1", "Potency": "> 20 µM (inactive)"}
{"compound": "COc1ccc(Oc2ncc3nc(-c4cn(C)c5ccccc45)c(=O)n(C4CC4)c3n2)cc1", "Potency": "> 20 µM (inactive)"}
{"compound": "O=c1c(-c2ccc(F)c(F)c2)nc2cncnc2n1Cc1ccc(F)cc1", "Potency": "> 20 µM (inactive)"}
{"compound": "COc1ccc(C(=O)N2CCC3(CCCN(C(c4ccccc4)c4ccccc4)C3)CC2)cc1", "Potency": "> 20 µM (inactive)"}
{"compound": "c1ccc2c(N3CCNCC3)nc(-c3ccc4c(c3)OCO4)nc2c1", "Potency": "> 20 µM (inactive)"}
{"compound": "COCC(=O)N1CCC[C@@]2(CCN(Cc3nccs3)C2)C1", "Potency": "> 20 µM (inactive)"}
{"compound": "COc1cccc(-c2cc(NCc3cnc(C)cn3)ncn2)c1", "Potency": "> 20 µM (inactive)"}
{"compound": "COc1ccc(CNc2cc(-c3ccccc3Cl)ncn2)c(OC)c1", "Potency": "> 20 µM (inactive)"}
{"compound": "COC(=O)N1CCC2(CCN(C(=O)Nc3cccc(F)c3)CC2)CC1", "Potency": "> 20 µM (inactive)"}
{"compound": "CN(C)C(=O)c1ccc(-c2cc(N(C)Cc3ccco3)ncn2)cc1", "Potency": "> 20 µM (inactive)"}
{"compound": "CC(C)CN1CCCC2(CCN(C(=O)c3ccco3)CC2)C1", "Potency": "> 20 µM (inactive)"}
{"compound": "Cc1cnc(CNc2ncnc3ccc(-c4ccccc4C(F)(F)F)cc23)cn1", "Potency": "> 20 µM (inactive)"}
{"compound": "COc1ccccc1CNc1ncnc2ccc(-c3ccccc3OC)cc12", "Potency": "> 20 µM (inactive)"}
{"compound": "CC(=O)NCCNc1nc(-c2ccc(C(=O)N(C)C)cc2)nc2ccccc12", "Potency": "> 20 µM (inactive)"}
{"compound": "COc1ccccc1-c1nc(NC2CC2)c2ccccc2n1", "Potency": "> 20 µM (inactive)"}
{"compound": "COc1ccc(CNc2ncnc3ccc(-c4ccc(C(=O)N(C)C)cc4)cc23)c(OC)c1", "Potency": "> 20 µM (inactive)"}
